The source of these data is PubChem BioAssay AID1508600 (Functional Genomics Laboratory (NCATS/FGL), 2020).

Among all 53,000 sequences or so, about 3,700 (7%) were called active.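 The calls were made as follows: active = gene knockdowns whose robust z-score for IL-1 alpha signal is at least 2 or at most -2, so actives lie on both sides; inactive = the rest.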 This excerpt belongs to a sample that is enriched for actives.

A short description of this test: Components of the Cytosolic LPS Sensing Pathway: Gene Identification via Genome-wide siRNA Screen.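 Also: robust z of the log signal after scaling to non-targeting control siRNA wells of the plate.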 Particulars: RAW264.7 macrophages, IL-1a HTRF, actives lie on both sides, screened at 100 nM (by protocol), cells primed 5 h with Pam3CSK4 first. In short, it runs like this: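 RAW264.7; siRNA 100 nM final, RNAiMAX, 48h 37 degrees C; Pam3CSK4 5 h; LipidA + TransIT-TKO 24 h; IL-1a HTRF; CellTiter-Glo viability; robust z vs negative-control median.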
Take GGUUUAUUGUAAUGGCUAATT against Olfr1271: the z-score is 0.452 (inactive).

As for GCAGUUUCGUUCCUACUCGTT against Cdkn2aipnl, the z-score is 0.796 (inactive).

Turning to CGAACGAUUGAAGAUUUCUTT against Nat3, the z-score is 2.81 (active).

Take GGCCAAGAAACAUGCCCUATT against Pbx2: the z-score is 0.168 (inactive).

As to GACUGAGCUUCUGUGAUGGTT against Olfr921, the z-score is -2.5 (active).

In the case of CCCUUACUUAGUCUCCACUTT against Olig1, the z-score was -0.025 (inactive).

As to GGAUUUUUGCACUCAGUAATT against Olfr1256, the z-score is 1.26 (inactive).

Take GGACUGAAGUGAAAUAAAUTT against Trav13-5: the z-score is -0.949 (inactive).

Take CGUACUCUUUCUUUAAUCCTT against Umod: the z-score is -0.622 (inactive).

As to CCAGUUGUGUGAAUUAUGUTT against Psmd2, the z-score was -2 (inactive).

Turning to GGACGGAGCUGUAAUUGCATT against Arhgef12, the z-score is 2.16 (active).

CCCAAACUGAAUUAAGCAGTT against Spata7: the z-score is -0.515 (inactive).

For GCAAUGGUGGUUCUAAUAUTT against Cmya5, the z-score was -0.00244 (inactive).

GAUGGUCAUCCUUCCUUUATT against Olfr341: the z-score was -0.737 (inactive).

Take GCAUGUACCCUCUUUGUAGTT against Gjb6: the z-score is -0.954 (inactive).

For GCCAGUAACCAGAAAAUUGTT against Sycp3, the z-score was -2.01 (active).

GUACUUGAAACGAACUGGATT against B4galnt4: the z-score was -1.68 (inactive).

In the case of GCUUGUUGCCUAGGACCUATT against Eif1ad, the z-score is -1.14 (inactive).

Turning to GGACGUAGAAGUUUGGGAGTT against Nupl2, the z-score is 1.39 (inactive).

As for CCAGCUAUGUGUAUAAACCTT against Ppid, the z-score is -0.045 (inactive).

Consider GCAAGACGGUGAUUGUAACTT against Pck2, for which the z-score was -0.243 (inactive).

For GGUUAAAGGUCAGAUUUAGTT against Dapk2, the z-score was 2.54 (active).

With GCAUCCUACUUCUCAACUUTT against Ceacam12, the z-score is 0.328 (inactive).

As for GGUCUGUAUGAAGACAUUATT against Pdss1, the z-score was -1.16 (inactive).

As for GGUUAUGGUAUUAACAGGUTT against Slc17a4, the z-score is 0.112 (inactive).

For GCUGAGUUCAUUGCAAUGCTT against Cyp4a12b, the z-score is 0.274 (inactive).

Take GGAGCUGUGCGGUCUGUUATT against Mul1: the z-score was -0.626 (inactive).

Consider GCCUCAUUAUAAAUCACACTT against Bclaf3, for which the z-score was 0.752 (inactive).

As for GGCCUAUCUUGUUUAUUUGTT against Tgtp1, the z-score is -0.316 (inactive).

As for GGGAUCCAUCCUUAUUGUUTT against Ybx2, the z-score is -0.101 (inactive).

In the case of GGAGAAUGAACAGACAGAGTT against Slc39a14, the z-score was -2.06 (active).

In the case of GGGCCCAGGCUAAAAUAAATT against Cfap100, the z-score was 0.367 (inactive).

Regarding GUAAGGUCACCGGGUUGCATT against Lor, the z-score is 0.547 (inactive).

As to GGCACCUUGGAGUUACAUATT against Pcdha10, the z-score was -0.24 (inactive).

On to GGAGCCGUACAUCUUACACTT against Abhd1, for which the z-score is 0.33 (inactive).

As for GCAAGCAGAGAUGUUACAUTT against Olfr1284, the z-score is -0.975 (inactive).

Take GGACUAAGAUUUGUGUUAGTT against Ccdc127: the z-score is 2.15 (active).

For the sequence CCCUCACAAUGAUCGAUUUTT against Tkt, the z-score was -0.885 (inactive).

Regarding GCCUGGCUAGAAAUGUGGUTT against Fpr3, the z-score is 3.19 (active).

Turning to CGCAGCAGUUGUGGUCAAUTT against Nnat, the z-score was -1.23 (inactive).

On to CCCAACAAGAGUAUCUAUGTT against Foxh1, for which the z-score was -0.125 (inactive).

In the case of GAAGCAGAUACCAAAACAATT against Kir3dl1, the z-score was -3.02 (active).

Turning to GGCUGUUUCCAAAAAGAAGTT against H1f5, the z-score is -1.14 (inactive).

As for CCAAUUUACGACAAAUCGUTT against Entpd4, the z-score is -0.56 (inactive).

For GGCCUCAAACUGAAUAUUATT against Serpina7, the z-score is 0.472 (inactive).

Turning to GGAAUUGGCAUCCUUAAGCTT against Cops3, the z-score is 2.43 (active).

On to CCCUUGUCUAAAAUAUACATT against Zfp941, for which the z-score is -0.387 (inactive).

Turning to GGACUGAACCGUUUUAAAGTT against Fmo3, the z-score was -0.317 (inactive).

Take CGCAGGUAAUUUGUUUGUGTT against Mtnr1b: the z-score is 1.16 (inactive).

GGCAAAUAUUCAGUUUGGATT against Scarb2: the z-score was -0.00406 (inactive).

As for GGAAACACGUCUCCUCCAUTT against Krt87, the z-score was 1.26 (inactive).

Regarding GGCCAAAGGCAUCAGGCAUTT against Gsto2, the z-score is -1.7 (inactive).

As for CCAUACAGAGGUGACAGUUTT against Olfr816, the z-score is -0.23 (inactive).

Take GGCUAUGCUGCCUACUACUTT against Bmp7: the z-score is -2.63 (active).

For the sequence GCAAGAAGGUUAUUCUAUATT against Atxn3, the z-score is 0.399 (inactive).

As for GGUGAAAACAAUGACUUUGTT against Zbtb44, the z-score is 0.256 (inactive).

Turning to GGAUCUUGGCUAAAGAGGGTT against Slc25a25, the z-score is 0.0129 (inactive).

GCACCUCCUUAUGUGUCAUTT against Chrm2: the z-score is 0.729 (inactive).

With GGAGUGACUCCUACAAAAUTT against Ms4a4b, the z-score is -2.01 (active).

Turning to GGACUUCUUCUUGUACAACTT against Capn3, the z-score is 1.03 (inactive).

As for CCUCCUGACCUUAAUCUUGTT against P2rx1, the z-score was 0.507 (inactive).

With GGAGUUGAUUGAAAUCAUCTT against Atp5c1, the z-score was 0.466 (inactive).

In the case of GCCAAGACCUAUGAGUAUATT against Naaladl1, the z-score is 1.33 (inactive).

Take GCUACCUAUGCCAAUAUCATT against Efemp1: the z-score is -0.787 (inactive).

For the sequence CCUUCAUGAGUCCUCUUCATT against Gaa, the z-score was -2.08 (active).

With “CCUUAGGAUCGUCUUAUUATT against Zic2”, the z-score is 0.619 (inactive).

On to GGUCGUGCGAUCCACAGAUTT against Vangl2, for which the z-score was -0.44 (inactive).

As to GGGUUAGAGUAAGGUAUUATT against Tsn, the z-score is -0.879 (inactive).

For the sequence GGCUUUUGGCUUCAACCCUTT against Slc39a14, the z-score was -2.24 (active).

As to “CCAGUUUUCGACACAAUUCTT against Cma1”, the z-score is 0.645 (inactive).

Regarding GGAACCACUGCUUUCAAAATT against Cd36, the z-score was 0.83 (inactive).

GGCAUUUACCAAGUUCCUGTT against Olfr522: the z-score is -1.26 (inactive).

For the sequence GCUCUUGGGAUGGACGAUATT against Hmgcs1, the z-score is 4.73 (active).

Turning to GGAACAAAUCCUGGAACUGTT against Zfp449, the z-score is 1.15 (inactive).

With GGGAAGUCUACAUAAAUCCTT against Gpr176, the z-score is -0.544 (inactive).

On to GGAGAAGAAGUGCUUCCCUTT against Gls2, for which the z-score is -2.81 (active).

With CCCUCAUAACUAAUGCUGUTT against Pip5kl1, the z-score was -0.276 (inactive).

On to GGAAGUAGAUUAGAUGGUATT against Akt3, for which the z-score was 0.52 (inactive).

On to GCUUAUGCCAGUCUGUCAUTT against Hax1, for which the z-score is -0.206 (inactive).

Turning to CCGCACAAGAGGUAGAUACTT against Ddx5, the z-score was -2.56 (active).

Take GGUACAGAAUAUGUCACAGTT against Olfm3: the z-score is 0.627 (inactive).

With GCGUAUGUACCGAUGGCAGTT against Mocs2, the z-score is 0.871 (inactive).

On to GCACGUCCAUUCUGCUUUCTT against Smco4, for which the z-score was 2.4 (active).

Take GGUUAUUAAGUAGCUUUUCTT against Dtx1: the z-score was 1.64 (inactive).

On to GCUAGAUAUCCGGAACCAATT against Ndufv3, for which the z-score is -0.752 (inactive).

As for GGAUUUCUCGGAAGUCGAGTT against Cd3e, the z-score is 0.517 (inactive).

For the sequence GGCCAUCAAGGUCUUUUCUTT against Washc1, the z-score was -1.34 (inactive).

Regarding GGCAUAAACCACUUCCAGCTT against Dedd2, the z-score was 0.342 (inactive).

For the sequence GGUCUUUUGUAAAAACCCUTT against Sytl2, the z-score is 0.099 (inactive).

For the sequence GCGUGGAUAGUUUCACAGCTT against Fbp1, the z-score was -0.142 (inactive).

Regarding GGCAGCAGCACUGAUUACUTT against Gjc2, the z-score is -2.17 (active).

With GGCACACUCACUCCUUUGATT against Mis18bp1, the z-score was 0.145 (inactive).

For the sequence GGAUAUUGAUUCAGUCAAGTT against Rac2, the z-score was -1.16 (inactive).

With GCCAUGUGUAUGGUAGUCUTT against Olfr1247, the z-score is -1.22 (inactive).

In the case of GGUGGCCCAGUCUAAAGAATT against R74862, the z-score is 0.872 (inactive).

As to CCAGCAGCCUUCUAACUAUTT against Hnrnpa2b1, the z-score was 2.14 (active).

Turning to CGAAUGUGGCUAUGACCUGTT against Kif6, the z-score was 0.555 (inactive).

With GGGCAAAAAAGGUCUAUUCTT against Rfpl4, the z-score is 0.44 (inactive).

Take GCUGCACUUGAAAUCCGAGTT against Atg2b: the z-score was 1.49 (inactive).

For GGAAGGAGAACAUUCCUUUTT against Ces1d, the z-score is -0.198 (inactive).

Turning to GGUGUGGCUGUUCUGAUGATT against Olfr771, the z-score was 0.322 (inactive).

As for GCUCCUGAUCAAAUAAAGUTT against Ldhb, the z-score is 0.279 (inactive).

With GGACAGUUUGAUGAUGCCGTT against Coprs, the z-score was -2.87 (active).

As for CGUCUGUUUACCUCAUGAATT against Arid3a, the z-score is -0.769 (inactive).

In the case of AAUAGACUGGUACUCUCUGTT against Olfr476, the z-score is 1.08 (inactive).

For the sequence GGAUACCAUCAUUGAUGUCTT against Dmap1, the z-score was -2.29 (active).

For the sequence GGGCAGAACUGCAUGAGAATT against Acp1, the z-score was -0.176 (inactive).

In the case of GGAUUCAGGCUGGAAAAUATT against Clrn1, the z-score was -1.04 (inactive).
